Data reported in PubChem BioAssay AID1159580 (chemical genetic matrix, 2015).
Values joined by “and” are separate entries in the source; they are usually repeats but may differ in a detail not shown here. Identical values can stand only once. Hit rate of the full screen: of about 5,500 compounds, about 2,000 (36%) were called active. Not shown: some 18% with an inconclusive outcome. No stated cut-off is given here; in the data, active means normalized growth mostly below about 0.91 (no sharp cut-off); inconclusive means no clear call, values can overlap the other calls; inactive means mostly above about 0.92. The list shows a part of the results.

Assay: chemical genetic growth profiling, strain panel (AID 1159580);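 further: tested at 20 µM; growth read once vehicle control cultures reached saturation at 30 °C; 1 = growth at the plate median or of vehicle wells; lower values mean less growth of the strain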
Conditions: growth OD

Measured: normalized growth

C=C1C(N)CC2CC1C2(C)C (stereo not given)
inactive: S. cerevisiae deletion strains, locus YAL021C, strain ccr4, active compounds read low 1.01 | S. cerevisiae deletion strains, locus YAL026C, strain drs2, active compounds read low 1.01 | S. cerevisiae deletion strains, locus YAL030W, strain snc1, active compounds read low 1.01 | S. cerevisiae deletion strains, locus YBL061C, strain skt5, active compounds read low 1 | S. cerevisiae deletion strains, locus YBR009C, strain hhf1, active compounds read low 1.01 | S. cerevisiae deletion strains, locus YBR021W, strain FUR4, active compounds read low 1 | S. cerevisiae deletion strains, locus YBR023C, strain chs3, active compounds read low 0.985 | S. cerevisiae deletion strains, locus YBR171W, strain sec66, active compounds read low 0.99 | S. cerevisiae deletion strains, locus YBR229C, strain ROT2, active compounds read low 1.01 | S. cerevisiae deletion strains, locus YBR231C, strain swc5, active compounds read low 0.999 | S. cerevisiae deletion strains, locus YBR279W, strain paf1, active compounds read low 0.997 | S. cerevisiae deletion strains, locus YCL011C, strain gbp2, active compounds read low 0.983 | S. cerevisiae deletion strains, locus YCL016C, strain dcc1, active compounds read low 1.01 | S. cerevisiae deletion strains, locus YCL029C, strain bik1, active compounds read low 1.02 | S. cerevisiae deletion strains, locus YCL069W, strain vba3, active compounds read low 0.996 | S. cerevisiae deletion strains, locus YCR088W, strain abp1, active compounds read low 0.989 | S. cerevisiae deletion strains, locus YDL005C, strain med2, active compounds read low 0.991 | S. cerevisiae deletion strains, locus YDL035C, strain GPR1, active compounds read low 0.994 | S. cerevisiae deletion strains, locus YDL040C, strain nat1, active compounds read low 0.994 | S. cerevisiae deletion strains, locus YDL074C, strain BRE1, active compounds read low 1.02 | S. cerevisiae deletion strains, locus YDL101C, strain DUN1, active compounds read low 1.03 | S. cerevisiae deletion strains, locus YDL134C, strain PPH21, active compounds read low 1.03 | S. cerevisiae deletion strains, locus YDL185W, strain tfp1, active compounds read low 1.01 | S. cerevisiae deletion strains, locus YDL192W, strain arf1, active compounds read low 0.996 | S. cerevisiae deletion strains, locus YDR001C, strain nth1, active compounds read low 1 | S. cerevisiae deletion strains, locus YDR069C, strain doa4, active compounds read low 0.98 | S. cerevisiae deletion strains, locus YDR101C, strain arx1, active compounds read low 0.979 | S. cerevisiae deletion strains, locus YDR137W, strain rgp1, active compounds read low 1 | S. cerevisiae deletion strains, locus YDR150W, strain NUM1, active compounds read low 0.998 | S. cerevisiae deletion strains, locus YDR159W, strain sac3, active compounds read low 0.975 | S. cerevisiae deletion strains, locus YDR162C, strain NBP2, active compounds read low 1.01 | S. cerevisiae deletion strains, locus YDR195W, strain ref2 0.977 | S. cerevisiae deletion strains, locus YDR297W, strain sur2, active compounds read low 1 | S. cerevisiae deletion strains, locus YDR318W, strain mcm21, active compounds read low 1 | S. cerevisiae deletion strains, locus YDR334W, strain swr1, active compounds read low 0.99 | S. cerevisiae deletion strains, locus YDR335W, strain msn5, active compounds read low 0.995 | S. cerevisiae deletion strains, locus YDR388W, active compounds read low 1 | S. cerevisiae deletion strains, locus YDR392W, strain spt3, active compounds read low 1.01 | S. cerevisiae deletion strains, locus YDR502C, strain sam2, active compounds read low 1.04 | S. cerevisiae deletion strains, locus YEL003W, strain gim4, active compounds read low 0.998 | S. cerevisiae deletion strains, locus YEL037C, strain rad23, active compounds read low 0.99 | S. cerevisiae deletion strains, locus YEL061C, strain CIN8 (second series), active compounds read low 1.01 | S. cerevisiae deletion strains, locus YER015W, strain faa2, active compounds read low 0.99 | S. cerevisiae deletion strains, locus YER016W, strain bim1, active compounds read low 0.994 | S. cerevisiae deletion strains, locus YER110C, active compounds read low 1.02 | S. cerevisiae deletion strains, locus YER111C, strain swi4, active compounds read low 0.989 | S. cerevisiae deletion strains, locus YER155C, strain BEM2 (second series), active compounds read low 1 | S. cerevisiae deletion strains, locus YER155C, strain BEM2, active compounds read low 1 | S. cerevisiae deletion strains, locus YER167W, strain BCK2, active compounds read low 1 | S. cerevisiae deletion strains, locus YFR010W, strain ubp6, active compounds read low 1.01 | S. cerevisiae deletion strains, locus YGL078C, strain dbp3, active compounds read low 1.04 | S. cerevisiae deletion strains, locus YGL086W, strain mad1, active compounds read low 1 | S. cerevisiae deletion strains, locus YGL167C, strain pmr1, active compounds read low 0.99 | S. cerevisiae deletion strains, locus YGL173C, strain kem1, active compounds read low 0.998 | S. cerevisiae deletion strains, locus YGL227W, strain vid30, active compounds read low 1 | S. cerevisiae deletion strains, locus YGL240W, strain doc1, active compounds read low 0.994 | S. cerevisiae deletion strains, locus YGL248W, strain PDE1, active compounds read low 1.04 | S. cerevisiae deletion strains, locus YGL253W, strain hxk2, active compounds read low 1 | S. cerevisiae deletion strains, locus YGR078C, strain PAC10, active compounds read low 1.04 | S. cerevisiae deletion strains, locus YGR135W, strain pre9, active compounds read low 1.06 | S. cerevisiae deletion strains, locus YGR252W, strain gcn5, active compounds read low 1.09 | S. cerevisiae deletion strains, locus YHR013C, strain ard1, active compounds read low 1 | S. cerevisiae deletion strains, locus YHR027C, strain rpn1, active compounds read low 0.996 | S. cerevisiae deletion strains, locus YHR030C, strain SLT2, active compounds read low 0.996 | S. cerevisiae deletion strains, locus YHR079C, strain IRE1 (second series), active compounds read low 1.01 | S. cerevisiae deletion strains, locus YHR079C, strain IRE1, active compounds read low 0.994 | S. cerevisiae deletion strains, locus YHR094C, strain hxt1, active compounds read low 1.02 | S. cerevisiae deletion strains, locus YHR129C, strain ARP1, active compounds read low 1.01 | S. cerevisiae deletion strains, locus YHR142W, strain chs7, active compounds read low 1.01 | S. cerevisiae deletion strains, locus YHR200W, strain rpn10, active compounds read low 1.03 | S. cerevisiae deletion strains, locus YIL066C, strain RNR3, active compounds read low 1.01 | S. cerevisiae deletion strains, locus YIL073C, strain SPO22, active compounds read low 1.06 | S. cerevisiae deletion strains, locus YIL125W, strain kgd1, active compounds read low 1.01 | S. cerevisiae deletion strains, locus YIR030C, strain dcg1, active compounds read low 0.996 | S. cerevisiae deletion strains, locus YJL092W, strain hpr5, active compounds read low 0.995 | S. cerevisiae deletion strains, locus YJL095W, strain BCK1 (second series), active compounds read low 1.02 | S. cerevisiae deletion strains, locus YJL095W, strain BCK1, active compounds read low 1.05 and 0.98 | S. cerevisiae deletion strains, locus YJL115W, strain asf1, active compounds read low 0.99 | S. cerevisiae deletion strains, locus YJL129C, strain trk1, active compounds read low 1.01 | S. cerevisiae deletion strains, locus YJL134W, strain LCB3, active compounds read low 1 | S. cerevisiae deletion strains, locus YJL154C, strain vps35, active compounds read low 0.998 | S. cerevisiae deletion strains, locus YJL164C, strain tpk1, active compounds read low 0.997 | S. cerevisiae deletion strains, locus YJL166W, strain qcr8, active compounds read low 0.997 | S. cerevisiae deletion strains, locus YJL168C, strain set2, active compounds read low 1.01 | S. cerevisiae deletion strains, locus YJL187C, strain SWE1 (second series), active compounds read low 1.05 | S. cerevisiae deletion strains, locus YJL187C, strain SWE1, active compounds read low 0.997 | S. cerevisiae deletion strains, locus YJR066W, strain TOR1, active compounds read low 0.953 | S. cerevisiae deletion strains, locus YKL009W, strain mrt4, active compounds read low 0.998 | S. cerevisiae deletion strains, locus YKL068W, active compounds read low 1.01 | S. cerevisiae deletion strains, locus YKL085W, strain MDH1 (second series), active compounds read low 1.01 | S. cerevisiae deletion strains, locus YKL085W, strain MDH1, active compounds read low 1.01 | S. cerevisiae deletion strains, locus YKL160W, strain elf1, active compounds read low 0.998 | S. cerevisiae deletion strains, locus YKL190W, strain CNB1, active compounds read low 1.01 | S. cerevisiae deletion strains, locus YKR001C, strain vps1, active compounds read low 1.01 | S. cerevisiae deletion strains, locus YKR026C, strain gcn3, active compounds read low 0.999 | S. cerevisiae deletion strains, locus YKR091W, strain srl3, active compounds read low 0.996 | S. cerevisiae deletion strains, locus YLL001W, strain dnm1, active compounds read low 1 | S. cerevisiae deletion strains, locus YLL026W, active compounds read low 0.983 | S. cerevisiae deletion strains, locus YLL041C, strain sdh2, active compounds read low 1.02 | S. cerevisiae deletion strains, locus YLR027C, strain aat2, active compounds read low 0.985 | S. cerevisiae deletion strains, locus YLR039C, strain RIC1, active compounds read low 1.06 | S. cerevisiae deletion strains, locus YLR058C, strain SHM2, active compounds read low 1.02 | S. cerevisiae deletion strains, locus YLR102C, strain apc9, active compounds read low 1 | S. cerevisiae deletion strains, locus YLR113W, strain HOG1, active compounds read low 0.975 | S. cerevisiae deletion strains, locus YLR221C, strain rsa3, active compounds read low 1 | S. cerevisiae deletion strains, locus YLR258W, strain gsy2, active compounds read low 0.993 | S. cerevisiae deletion strains, locus YLR262C, strain YPT6 (second series), active compounds read low 1.02 | S. cerevisiae deletion strains, locus YLR268W, strain sec22, active compounds read low 0.992 | S. cerevisiae deletion strains, locus YLR320W, strain mms22, active compounds read low 1 | S. cerevisiae deletion strains, locus YLR342W, strain FKS1, active compounds read low 0.994 | S. cerevisiae deletion strains, locus YLR357W, strain rsc2, active compounds read low 0.968 | S. cerevisiae deletion strains, locus YLR370C, strain arc18, active compounds read low 0.986 | S. cerevisiae deletion strains, locus YLR371W, strain rom2, active compounds read low 1 | S. cerevisiae deletion strains, locus YLR384C, strain iki3, active compounds read low 0.999 | S. cerevisiae deletion strains, locus YLR418C, strain cdc73, active compounds read low 1.05 | S. cerevisiae deletion strains, locus YML016C, strain PPZ1, active compounds read low 1.01 | S. cerevisiae deletion strains, locus YML032C, strain rad52, active compounds read low 1 | S. cerevisiae deletion strains, locus YML120C, strain ndi1, active compounds read low 1.01 | S. cerevisiae deletion strains, locus YML124C, strain tub3, active compounds read low 0.999 | S. cerevisiae deletion strains, locus YMR058W, strain fet3, active compounds read low 1 | S. cerevisiae deletion strains, locus YMR078C, strain ctf18, active compounds read low 1.01 | S. cerevisiae deletion strains, locus YMR125W, strain sto1, active compounds read low 0.982 | S. cerevisiae deletion strains, locus YMR129W, active compounds read low 1.02 | S. cerevisiae deletion strains, locus YMR205C, strain PFK2, active compounds read low 0.997 | S. cerevisiae deletion strains, locus YMR223W, strain ubp8, active compounds read low 1.02 | S. cerevisiae deletion strains, locus YMR231W, strain pep5, active compounds read low 0.995 | S. cerevisiae deletion strains, locus YMR263W, strain SAP30, active compounds read low 1.02 | S. cerevisiae deletion strains, locus YMR307W, strain GAS1, active compounds read low 0.976 | S. cerevisiae deletion strains, locus YNL067W, strain RPL9B, active compounds read low 1.03 | S. cerevisiae deletion strains, locus YNL071W, strain lat1, active compounds read low 0.999 | S. cerevisiae deletion strains, locus YNL153C, strain GIM3, active compounds read low 1.04 | S. cerevisiae deletion strains, locus YNL183C, strain NPR1, active compounds read low 0.957 | S. cerevisiae deletion strains, locus YNL209W, strain ssb2, active compounds read low 0.978 | S. cerevisiae deletion strains, locus YNL233W, strain BNI4, active compounds read low 1.04 | S. cerevisiae deletion strains, locus YNL248C, strain rpa49, active compounds read low 1.02 | S. cerevisiae deletion strains, locus YNL250W, strain rad50, active compounds read low 1.03 | S. cerevisiae deletion strains, locus YNL271C, strain bni1, active compounds read low 1.01 | S. cerevisiae deletion strains, locus YNL298W, strain CLA4, active compounds read low 1.01 | S. cerevisiae deletion strains, locus YNL307C, strain MCK1, active compounds read low 1.02 | S. cerevisiae deletion strains, locus YNL322C, strain KRE1 (second series), active compounds read low 0.983 | S. cerevisiae deletion strains, locus YNR049C, strain mso1, active compounds read low 0.992 | S. cerevisiae deletion strains, locus YNR052C, strain pop2, active compounds read low 1.03 | S. cerevisiae deletion strains, locus YOL012C, strain htz1 1.56 | S. cerevisiae deletion strains, locus YOL147C, strain pex11, active compounds read low 1.01 | S. cerevisiae deletion strains, locus YOR001W, strain rrp6, active compounds read low 1.01 | S. cerevisiae deletion strains, locus YOR061W, strain CKA2, active compounds read low 1.01 | S. cerevisiae deletion strains, locus YOR069W, strain VPS5, active compounds read low 1.01 | S. cerevisiae deletion strains, locus YOR070C, strain gyp1, active compounds read low 0.98 | S. cerevisiae deletion strains, locus YOR080W, strain dia2, active compounds read low 0.998 | S. cerevisiae deletion strains, locus YOR083W, strain WHI5, active compounds read low 0.994 | S. cerevisiae deletion strains, locus YOR106W, strain vam3, active compounds read low 1.01 | S. cerevisiae deletion strains, locus YOR136W, strain idh2, active compounds read low 1.01 | S. cerevisiae deletion strains, locus YOR144C, strain elg1, active compounds read low 1 | S. cerevisiae deletion strains, locus YOR184W, strain ser1, active compounds read low 0.995 | S. cerevisiae deletion strains, locus YOR231W, strain MKK1, active compounds read low 0.969 | S. cerevisiae deletion strains, locus YOR265W, strain rbl2, active compounds read low 0.981 | S. cerevisiae deletion strains, locus YOR270C, strain vph1, active compounds read low 1.03 | S. cerevisiae deletion strains, locus YOR290C, strain snf2, active compounds read low 0.994 | S. cerevisiae deletion strains, locus YOR316C, strain cot1, active compounds read low 1.02 | S. cerevisiae deletion strains, locus YPL051W, strain arl3, active compounds read low 0.972 | S. cerevisiae deletion strains, locus YPL078C, strain atp4, active compounds read low 1 | S. cerevisiae deletion strains, locus YPL106C, strain sse1, active compounds read low 0.963 | S. cerevisiae deletion strains, locus YPL240C, strain hsp82, active compounds read low 0.996 | S. cerevisiae deletion strains, locus YPL256C, strain CLN2, active compounds read low 1.01 | S. cerevisiae deletion strains, locus YPR119W, strain clb2, active compounds read low 1 | S. cerevisiae deletion strains, locus YPR141C, strain kar3, active compounds read low 0.993 | S. cerevisiae deletion strains, locus YPR163C, strain tif3, active compounds read low 1.01 | S. cerevisiae deletion strains, locus YPR167C, strain met16, active compounds read low 1.01 | S. cerevisiae deletion strains, strain wtn01, active compounds read low 0.986 | S. cerevisiae strains, strain wild type, active compounds read low 1.02
